According to PubChem BioAssay:
For some assays here: Potency and affinity values are given separately. The source made the active and inactive calls. Unless noted, no rule for the calls is given here.

Key:
[1] = antimalarial activity against Dd2 strain (AID 2302;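 active = growth inhibition above 50% at the single 2 µM test dose, taken to imply half-maximal potency below 2 µM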;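 also: 0% = DMSO untreated growth and 100% = chloroquine plus artemisinin killed control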); conditions: P. falciparum Dd2 in RBCs, LDH growth readout, 72 h; at 2 µM; active compounds read high
[2] = HepG2 cytotoxicity, primary screen, cytotoxicity control for P. falciparum antimalarial project, cell-based, ATP luminescence (AID 2303;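 active = inhibition above 50%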;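 also: 0% = DMSO wells and 100% = digitonin-killed cells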); conditions: HepG2 viability, 24-48 h, at 10 µM, active compounds read high
[3] = molecular target: L-lactate dehydrogenase (Plasmodium falciparum (isolate CDC / Honduras)) (UniProt Q27743); test: PfLDH activity inhibition – cell lysate, 3D7 strain, counter-screen for P. falciparum growth inhibition project (AID 2304);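 also: 0% = vehicle and 100% = reference inhibitor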; conditions: P. falciparum 3D7 crude extract, LDH APAD/NBT absorbance; at 2 µM; active compounds read high
L-lactate dehydrogenase (Plasmodium falciparum (isolate CDC / Honduras)), sequence (Q27743 whole entry, looked up): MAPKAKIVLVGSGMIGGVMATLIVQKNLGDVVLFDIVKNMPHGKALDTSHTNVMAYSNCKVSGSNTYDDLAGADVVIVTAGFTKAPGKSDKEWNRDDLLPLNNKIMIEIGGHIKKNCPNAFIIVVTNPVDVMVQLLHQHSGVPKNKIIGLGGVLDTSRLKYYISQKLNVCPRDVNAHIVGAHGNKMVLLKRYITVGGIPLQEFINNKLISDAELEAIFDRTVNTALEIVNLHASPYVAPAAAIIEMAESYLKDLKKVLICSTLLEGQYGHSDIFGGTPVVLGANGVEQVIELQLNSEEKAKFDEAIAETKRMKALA

[4] = inhibition of 3D7 malaria parasite growth – strain 3D7 (AID 2306);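 also: 0% = DMSO wells and 100% = chloroquine plus artemisinin control wells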; conditions: P. falciparum 3D7 erythrocytic growth, LDH absorbance, 72 h; at 2 µM; active compounds read high
[5] = molecular target: Calcium-dependent protein kinase 1 (Plasmodium falciparum (isolate 3D7)) (UniProt P62344); test: PfCDPK1 kinase inhibitors, biochemical, TCAMS library (AID 1159585; cut-off not given, nearly all actives have IC50 up to about 0.98 µM;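 also: inhibitors leave more ATP so luminescence rises with inhibition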); conditions: recombinant PfCDPK1, Kinase-Glo ATP depletion luminescence
Calcium-dependent protein kinase 1 (Plasmodium falciparum (isolate 3D7)), sequence (P62344 whole entry, looked up): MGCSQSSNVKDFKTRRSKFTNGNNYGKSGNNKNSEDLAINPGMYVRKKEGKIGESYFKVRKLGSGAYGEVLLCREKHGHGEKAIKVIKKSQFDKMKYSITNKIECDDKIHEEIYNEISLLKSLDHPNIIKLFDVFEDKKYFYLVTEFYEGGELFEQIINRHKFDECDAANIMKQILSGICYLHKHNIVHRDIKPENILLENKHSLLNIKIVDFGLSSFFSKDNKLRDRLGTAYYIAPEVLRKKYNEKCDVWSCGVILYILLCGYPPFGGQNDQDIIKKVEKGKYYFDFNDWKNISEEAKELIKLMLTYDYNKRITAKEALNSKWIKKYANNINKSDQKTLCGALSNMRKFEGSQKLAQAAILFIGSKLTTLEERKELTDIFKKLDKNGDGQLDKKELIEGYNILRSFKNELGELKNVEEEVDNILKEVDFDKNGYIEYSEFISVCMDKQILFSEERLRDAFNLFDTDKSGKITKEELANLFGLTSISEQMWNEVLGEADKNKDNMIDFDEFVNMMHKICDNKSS

[6] = molecular target: Plasmodium falciparum protein kinase 6 (PK6, PF3D7_1337100) (UniProt Q8IDW1); test: PfPK6 kinase inhibitors, biochemical, TCAMS library (AID 1159586); conditions: recombinant PfPK6, Kinase-Glo ATP depletion luminescence
Plasmodium falciparum protein kinase 6 (PK6, PF3D7_1337100), sequence (Q8IDW1 1-305): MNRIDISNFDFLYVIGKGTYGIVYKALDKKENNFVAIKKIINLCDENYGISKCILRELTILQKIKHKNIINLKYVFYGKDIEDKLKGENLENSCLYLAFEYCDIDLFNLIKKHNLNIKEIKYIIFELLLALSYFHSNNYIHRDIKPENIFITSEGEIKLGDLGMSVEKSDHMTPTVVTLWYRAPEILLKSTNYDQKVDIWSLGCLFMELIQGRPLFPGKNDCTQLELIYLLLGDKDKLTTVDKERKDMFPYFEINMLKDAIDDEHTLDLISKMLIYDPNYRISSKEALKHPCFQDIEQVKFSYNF

[7] = molecular target: Protein kinase 7 (PK7), Plasmodium falciparum 3D7 (PF3D7_0213400) (UniProt Q7YTF7); test: inhibition of Plasmodium PK7 catalytic activity – biochemical, TCAMS antimalarial set, Kinase-Glo luminescence (AID 1159587); conditions: recombinant PfPK7, Kinase-Glo ATP depletion luminescence
Protein kinase 7 (PK7), Plasmodium falciparum 3D7 (PF3D7_0213400), sequence (Q7YTF7 1-343): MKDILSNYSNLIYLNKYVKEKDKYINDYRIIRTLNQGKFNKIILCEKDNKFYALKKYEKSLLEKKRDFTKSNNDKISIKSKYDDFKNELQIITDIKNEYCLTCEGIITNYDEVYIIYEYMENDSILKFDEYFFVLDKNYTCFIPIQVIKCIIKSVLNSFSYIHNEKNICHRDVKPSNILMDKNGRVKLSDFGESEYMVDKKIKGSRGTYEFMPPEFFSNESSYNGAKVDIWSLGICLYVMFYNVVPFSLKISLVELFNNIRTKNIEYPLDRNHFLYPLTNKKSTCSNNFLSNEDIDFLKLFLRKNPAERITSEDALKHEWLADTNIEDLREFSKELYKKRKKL

[8] = molecular target: Calcium-dependent protein kinase 4 (Plasmodium falciparum (isolate 3D7)) (UniProt Q8IBS5); test: PfCDPK4 kinase inhibitors, biochemical, TCAMS library (AID 1159588; cut-off not given, nearly all actives have IC50 up to about 0.91 µM); conditions: recombinant PfCDPK4, Kinase-Glo ATP depletion luminescence
Calcium-dependent protein kinase 4 (Plasmodium falciparum (isolate 3D7)), sequence (Q8IBS5 whole entry, looked up): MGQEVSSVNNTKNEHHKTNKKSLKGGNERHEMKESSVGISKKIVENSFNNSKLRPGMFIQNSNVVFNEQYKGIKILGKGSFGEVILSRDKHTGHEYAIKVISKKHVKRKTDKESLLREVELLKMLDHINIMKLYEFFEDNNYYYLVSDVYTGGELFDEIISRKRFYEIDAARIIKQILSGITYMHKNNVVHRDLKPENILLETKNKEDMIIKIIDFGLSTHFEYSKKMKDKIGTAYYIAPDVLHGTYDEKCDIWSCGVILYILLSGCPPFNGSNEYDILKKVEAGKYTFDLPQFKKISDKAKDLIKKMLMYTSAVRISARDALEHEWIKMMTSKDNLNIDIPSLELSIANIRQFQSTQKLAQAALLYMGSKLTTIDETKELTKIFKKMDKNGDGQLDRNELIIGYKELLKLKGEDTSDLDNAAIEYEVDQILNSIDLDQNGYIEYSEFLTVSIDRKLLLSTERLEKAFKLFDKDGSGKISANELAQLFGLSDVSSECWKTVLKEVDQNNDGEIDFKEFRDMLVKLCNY

Cc1ccccc1NC(=O)NC1CCN(CCCCCNC(=O)/C=C/c2ccc(Cl)c(Cl)c2)CC1
inactive: growth inhibition [1] 20% | inhibition [2] 13% | inhibition [3] -6% | outcome [5] | outcome [6] | outcome [7] | outcome [8]
active: growth inhibition [4] 102%

COc1cc(C=NNc2cc(C)nc3ccccc23)cc(OC)c1OC
inactive: inhibition [2] 5% | inhibition [3] -1% | outcome [5] | outcome [6] | outcome [7] | outcome [8]
active: growth inhibition [1] 95% | growth inhibition [4] 102%

Clc1ccc2c(Cl)c(CNCCCNc3nc4ccccc4[nH]3)[nH]c2c1
active: growth inhibition [4] 101%
inactive: growth inhibition [1] 7% | inhibition [2] 38% | inhibition [3] -1% | outcome [5] | outcome [6] | outcome [7] | outcome [8]

CCCc1cc(=O)[nH]c(-n2nc(C)cc2NC(=O)c2cc3ccccc3o2)n1
inactive: inhibition [2] 39% | inhibition [3] -2% | outcome [5] | outcome [6] | outcome [7] | outcome [8]
active: growth inhibition [1] 63% | growth inhibition [4] 90%

CS(=O)(=O)c1ccc2c(c1)CCN(CCC1CCC(NC(=O)C(=Cc3ccc(Cl)cc3Cl)c3ccc(-c4ccccc4)cc3)CC1)CC2 (stereo not given)
inactive: growth inhibition [1] 16% | inhibition [2] 33% | inhibition [3] -1% | outcome [5] | outcome [6] | outcome [7] | outcome [8]
active: growth inhibition [4] 81%

Cc1ccc(Nc2nc(C)cc(NC3CC3)n2)cc1
inactive: growth inhibition [1] 15% | inhibition [2] -4% | inhibition [3] 5% | outcome [5] | outcome [6] | outcome [7] | outcome [8]
active: growth inhibition [4] 97%

CC(C)(C)CNc1noc(-c2sccc2Br)n1
inactive: inhibition [2] 4% | inhibition [3] -7% | outcome [5] | outcome [6] | outcome [7] | outcome [8]
active: growth inhibition [1] 71% | growth inhibition [4] 82%

CCOC(=O)c1ccc(NC(=O)Nc2ccc(-c3cccc(-c4nc5c(C)cccc5[nH]4)c3)cc2)cc1
active: growth inhibition [1] 100% | inhibition [2] 91% | growth inhibition [4] 101%
inactive: inhibition [3] -2% | outcome [5] | outcome [6] | outcome [7] | outcome [8]

CC(C)(C)c1ccc(NC(=O)c2cccc(CN3CCCN(Cc4cccc(Cl)c4)CC3)c2)cc1
inactive: growth inhibition [1] 30% | inhibition [3] 3% | outcome [5] | outcome [6] | outcome [7] | outcome [8]
active: inhibition [2] 61% | growth inhibition [4] 85%

CCOc1ccc2nc(C)cc(NN=Cc3cccnc3)c2c1
active: growth inhibition [1] 100% | growth inhibition [4] 102%
inactive: inhibition [2] 18% | inhibition [3] 1% | outcome [5] | outcome [6] | outcome [7] | outcome [8]

Cc1cc(N[C@@H](Cc2ccccc2)C(=O)NCc2cccs2)nc(NCCc2ccc(F)cc2)n1
inactive: inhibition [2] 3% | inhibition [3] 3% | outcome [5] | outcome [6] | outcome [7] | outcome [8]
active: growth inhibition [1] 83% | growth inhibition [4] 100%

CO/C(=C\C=C\c1cc2cc(Cl)c(Cl)cc2[nH]1)C(=O)NC1CCN(CCCc2ccccc2)CC1
active: growth inhibition [1] 75% | inhibition [2] 59% | growth inhibition [4] 93%
inactive: inhibition [3] 0% | outcome [5] | outcome [6] | outcome [7] | outcome [8]

C[C@@H](COc1ccccc1)NCC(O)c1ccc([N+](=O)[O-])c(OCc2ccccc2)c1 (stereo not given in full)
inactive: inhibition [2] 5% | inhibition [3] 7% | outcome [5] | outcome [6] | outcome [7] | outcome [8]
active: growth inhibition [1] 64% | growth inhibition [4] 93%

Cc1cccc2[nH]c(-c3ccc(-c4cccc(NCc5cn6cccnc6n5)c4)cc3)nc12
active: growth inhibition [1] 63% | growth inhibition [4] 94%
inactive: inhibition [2] 9% | inhibition [3] -3% | outcome [5] | outcome [6] | outcome [7] | outcome [8]

Cc1ccc(S(=O)(=O)N(CCCNCc2cccc(O)c2)c2ccccc2)cc1
active: growth inhibition [1] 94% | growth inhibition [4] 95%
inactive: inhibition [2] 6% | inhibition [3] 2% | outcome [5] | outcome [6] | outcome [7] | outcome [8]

C=CCOC(=O)O[C@@H]1[C@@H](OC(=O)OCC=C)[C@@H](OC)O[C@H](COC(c2ccccc2)(c2ccccc2)c2ccccc2)[C@H]1OC(=O)OCC=C
inactive: inhibition [2] 5% | inhibition [3] 2% | outcome [5] | outcome [6] | outcome [7] | outcome [8]
active: growth inhibition [1] 96% | growth inhibition [4] 95%

Nc1ccc(-c2nc3ccc(-c4ccc5nc(-c6ccc(N)cc6)[nH]c5c4)cc3[nH]2)cc1
active: growth inhibition [1] 96% | growth inhibition [4] 101%
inactive: inhibition [2] 45% | inhibition [3] 6% | outcome [5] | outcome [6] | outcome [7] | outcome [8]

CCc1ccc(NC(=O)c2ccc(CN3CCCN(Cc4ccc(C)s4)CC3)cc2)cc1
active: growth inhibition [4] 87%
inactive: growth inhibition [1] -2% | inhibition [2] 48% | inhibition [3] -2% | outcome [5] | outcome [6] | outcome [7] | outcome [8]

CN1CCc2cc(NC(=O)c3cc4ccccc4s3)cc(-c3ccccc3)c2CC1
inactive: growth inhibition [1] 11% | inhibition [2] 20% | inhibition [3] -2% | outcome [5] | outcome [6] | outcome [7] | outcome [8]
active: growth inhibition [4] 91%

CNC(=O)c1cc(S(=O)(=O)Nc2ccc(OC)cc2)cs1
active: growth inhibition [4] 95%
inactive: growth inhibition [1] 48% | inhibition [2] 11% | inhibition [3] -6% | outcome [5] | outcome [6] | outcome [7] | outcome [8]

Cc1ccc(Nc2nc(NN=Cc3cccc([N+](=O)[O-])c3)nc(Nc3ccccc3)n2)c(C)c1
inactive: inhibition [2] 9% | inhibition [3] 4% | outcome [5] | outcome [6] | outcome [7] | outcome [8]
active: growth inhibition [1] 97% | growth inhibition [4] 91%

Cc1nn(-c2ccccc2)nc1C(=O)NC1CCN(CCNC(=O)c2ccc(Cl)c(Cl)c2)CC1
inactive: growth inhibition [1] 5% | inhibition [2] 15% | inhibition [3] 0% | outcome [5] | outcome [6] | outcome [7] | outcome [8]
active: growth inhibition [4] 89%

Cc1nc(C)c(CC(=O)Nc2ccc(-c3ccc(-c4nc5ccc(C(F)(F)F)cc5[nH]4)s3)cc2)s1
active: inhibition [2] 57% | growth inhibition [4] 90%
inactive: growth inhibition [1] 29% | inhibition [3] -8% | outcome [5] | outcome [6] | outcome [7] | outcome [8]

COc1cc(C(=O)N2CCOC(CCN3CCC(c4ccc(Cl)cc4)CC3)(c3ccc(Cl)c(Cl)c3)C2)cc(OC)c1OC (stereo not given)
active: growth inhibition [1] 80% | growth inhibition [4] 91%
inactive: inhibition [2] 44% | inhibition [3] 6% | outcome [5] | outcome [6] | outcome [7] | outcome [8]

O=C(O)C[C@H](NC(=O)CCCNC(=O)c1cccc(-c2ccc(Cl)c(Cl)c2)c1)C(=O)O
inactive: growth inhibition [1] -4% | inhibition [2] 5% | inhibition [3] -3% | outcome [5] | outcome [6] | outcome [7] | outcome [8]
active: growth inhibition [4] 91%

COc1ccc(C(=O)NC2CCN(c3ccnc4cc(Cl)ccc34)C2)cc1 (stereo not given)
inactive: inhibition [2] 31% | inhibition [3] 2% | outcome [5] | outcome [6] | outcome [7] | outcome [8]
active: growth inhibition [1] 100% | growth inhibition [4] 100%

CON=C1CCC(Cn2ccnc2)(c2ccc(Cl)cc2Cl)CC1 (stereo not given)
inactive: inhibition [2] 7% | inhibition [3] -5% | outcome [5] | outcome [6] | outcome [7] | outcome [8]
active: growth inhibition [1] 56% | growth inhibition [4] 100%

Cc1ccc(C(=O)NC2CC2)cc1-c1ccc2c(cnn2S(=O)(=O)c2ccc(F)cc2)c1
active: growth inhibition [1] 69% | growth inhibition [4] 93%
inactive: inhibition [2] 7% | inhibition [3] -2% | outcome [5] | outcome [6] | outcome [7] | outcome [8]

CCOc1ccc(C(Cc2ccccc2)NC(=O)c2cccnc2)cc1OCC (stereo not given)
inactive: inhibition [2] -21% | inhibition [3] 5% | outcome [5] | outcome [6] | outcome [7] | outcome [8]
active: growth inhibition [1] 98% | growth inhibition [4] 100%

CC(C)(C)NCc1cc(Nc2ccnc3cc(Cl)ccc23)ccc1F
inactive: inhibition [2] 21% | inhibition [3] 6% | outcome [5] | outcome [6] | outcome [7] | outcome [8]
active: growth inhibition [1] 100% | growth inhibition [4] 101%

CC(Cc1ccc(OCCN2CCN(c3cccc(Cl)c3)CC2)cc1)NCC(O)c1cccc(C(F)(F)F)c1 (stereo not given)
inactive: inhibition [3] -1% | outcome [5] | outcome [6] | outcome [7] | outcome [8]
active: growth inhibition [1] 98% | inhibition [2] 100% | growth inhibition [4] 99%

N/C(=N\c1cccc(Cc2ccc([N+](=O)[O-])cc2)n1)Nc1ccccc1
inactive: growth inhibition [1] 19% | inhibition [2] 28% | inhibition [3] 4% | outcome [5] | outcome [6] | outcome [7] | outcome [8]
active: growth inhibition [4] 96%

O=C(NC1CCN(c2ccnc3ccccc23)C1)c1cccc(C(F)(F)F)c1 (stereo not given)
inactive: inhibition [2] 28% | inhibition [3] 6% | outcome [5] | outcome [6] | outcome [7] | outcome [8]
active: growth inhibition [1] 86% | growth inhibition [4] 94%

NC(N)=NCCN(Cc1ccccc1)c1ccc(Cl)cc1
inactive: inhibition [2] -7% | inhibition [3] -3% | outcome [5] | outcome [6] | outcome [7] | outcome [8]
active: growth inhibition [1] 99% | growth inhibition [4] 100%

Cc1ccc(NC(=O)c2ccc(C(=O)NC3CCN(CC4CCCCC4)CC3)cc2)cc1
inactive: growth inhibition [1] 0% | inhibition [2] 36% | inhibition [3] -6% | outcome [5] | outcome [6] | outcome [7] | outcome [8]
active: growth inhibition [4] 93%

Cc1cccc(CN2CCN(c3ncc(C(=O)NC4CC4)cc3Cl)CC2)c1
inactive: inhibition [2] 2% | inhibition [3] -4% | outcome [5] | outcome [6] | outcome [7] | outcome [8]
active: growth inhibition [1] 73% | growth inhibition [4] 84%

COc1ccc2c(NN=Cc3cccc(C)n3)cc(-c3ccccc3)nc2c1
active: growth inhibition [4] 97%
inactive: growth inhibition [1] 25% | inhibition [2] -7% | inhibition [3] 3% | outcome [5] | outcome [6] | outcome [7] | outcome [8]

O=C(Nc1cccc(-c2cccc(CN3CCCC3)c2)c1)c1ccc(Cl)cc1
inactive: growth inhibition [1] 32% | inhibition [3] 0% | outcome [5] | outcome [6] | outcome [7] | outcome [8]
active: inhibition [2] 50% | growth inhibition [4] 93%

Cc1c(CNCCCNc2nc3ccncc3[nH]2)sc(Br)c1Br
inactive: growth inhibition [1] 1% | inhibition [2] -10% | inhibition [3] 3% | outcome [5] | outcome [6] | outcome [7] | outcome [8]
active: growth inhibition [4] 87%

Cc1cc(Nc2ccncc2)n2nc(C)c(-c3ccc(Cl)cc3)c2n1
active: growth inhibition [1] 99% | growth inhibition [4] 101%
inactive: inhibition [2] -9% | inhibition [3] 2% | outcome [5] | outcome [6] | outcome [7] | outcome [8]
